# Source: the supplement of paper PMC8728848
# About 410 targets per protein were measured; listed, in parts, are those with the strongest signals and a random draw of the rest.
# Key:
# Assay in all cases: glycan array binding signal (z-score within array); higher = stronger binding
# Settings in all cases: glycan notation: IUPAC condensed, linker removed
# Fuc(a1-2)Gal(b1-3)GlcNAc = molecular target: Fuc(a1-2)Gal(b1-3)GlcNAc
# How it was run: (§1)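 The binding signal is a Z-score computed within each array and averaged over linkers. Arrays of the same protein sequence at different concentrations or buffers were also averaged together. Data originate from 3228 arrays in the Consortium for Functional Glycomics database, kept only where the protein sequence was available.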
# [1] = molecular target: Fuc(a1-2)Gal(b1-4)GlcNAc(b1-3)Gal(b1-4)GlcNAc
# How it was run: as §1
# [2] = molecular target: Fuc(a1-2)[Gal(a1-3)]Gal(b1-4)Glc
# How it was run: as §1
# [3] = molecular target: Fuc(a1-2)[GalNAc(a1-3)]Gal(b1-4)GlcNAc(b1-3)Gal(b1-4)GlcNAc
# How it was run: as §1
# [4] = molecular target: Fuc(a1-2)[GalNAc(a1-4)]Gal(b1-4)GlcNAc
# How it was run: as §1
# Gal(a1-2)Gal = molecular target: Gal(a1-2)Gal
# How it was run: as §1
# [5] = molecular target: Gal(a1-3)Gal(b1-4)[Fuc(a1-3)]GlcNAc(b1-2)Man(a1-3)[Gal(a1-3)Gal(b1-4)[Fuc(a1-3)]GlcNAc(b1-2)Man(a1-6)]Man(b1-4)GlcNAc(b1-4)GlcNAc
# How it was run: as §1
# [6] = molecular target: Gal(b1-3)[Fuc(a1-4)]GlcNAc(b1-2)Man(a1-3)[Gal(b1-3)[Fuc(a1-4)]GlcNAc(b1-2)Man(a1-6)]Man(b1-4)GlcNAc(b1-4)[Fuc(a1-6)]GlcNAc
# How it was run: as §1
# [7] = molecular target: Gal(b1-4)GalNAc(a1-3)[Fuc(a1-2)]Gal(b1-4)GlcNAc
# How it was run: as §1
# Gal(b1-4)Glc6S = molecular target: Gal(b1-4)Glc6S
# How it was run: as §1
# [8] = molecular target: Gal(b1-4)GlcNAc(b1-2)Man(a1-3)[Man(a1-6)]Man(b1-4)GlcNAc(b1-4)GlcNAc
# How it was run: as §1
# [9] = molecular target: Gal(b1-4)GlcNAc(b1-2)Man(a1-6)Man(b1-4)GlcNAc(b1-4)GlcNAc
# How it was run: as §1
# [10] = molecular target: Gal(b1-4)GlcNAc(b1-3)Gal(b1-4)GlcNAc(b1-3)Gal(b1-4)GlcNAc
# How it was run: as §1
# [11] = molecular target: Gal(b1-4)GlcNAc(b1-6)Gal(b1-4)GlcNAc(b1-6)GalNAc
# How it was run: as §1
# Gal3S(b1-4)Glc6S = molecular target: Gal3S(b1-4)Glc6S
# How it was run: as §1
# Gal3S(b1-4)GlcNAc6S = molecular target: Gal3S(b1-4)GlcNAc6S
# How it was run: as §1
# GalNAc(a1-3)GalNAc = molecular target: GalNAc(a1-3)GalNAc
# How it was run: as §1
# GalNAc(b1-3)Gal = molecular target: GalNAc(b1-3)Gal
# How it was run: as §1
# GalNAc(b1-3)GalNAc = molecular target: GalNAc(b1-3)GalNAc
# How it was run: as §1
# [12] = molecular target: GlcNAc(b1-3)Gal(b1-4)GlcNAc(b1-3)Gal(b1-4)GlcNAc
# How it was run: as §1
# [13] = molecular target: GlcNAc(b1-4)GlcNAc(b1-4)GlcNAc
# How it was run: as §1
# [14] = molecular target: Man(a1-2)Man(a1-2)Man(a1-6)[Man(a1-3)]Man
# How it was run: as §1
# [15] = molecular target: Man(a1-2)Man(a1-3)[Man(a1-2)Man(a1-6)]Man
# How it was run: as §1
# [16] = molecular target: Man(a1-2)Man(a1-3)[Man(a1-6)]Man(a1-6)[Man(a1-2)Man(a1-3)]Man(b1-4)GlcNAc(b1-4)GlcNAc
# How it was run: as §1
# [17] = molecular target: Man(a1-2)Man(a1-6)[Man(a1-3)]Man(a1-6)[Man(a1-2)Man(a1-2)Man(a1-3)]Man(b1-4)GlcNAc(b1-4)GlcNAc
# How it was run: as §1
# [18] = molecular target: Man(a1-3)[Man(a1-6)]Man(a1-6)[Man(a1-2)Man(a1-3)]Man(b1-4)GlcNAc(b1-4)GlcNAc
# How it was run: as §1
# [19] = molecular target: Man(a1-3)[Man(a1-6)]Man(a1-6)[Man(a1-3)]Man(b1-4)GlcNAc(b1-4)GlcNAc
# How it was run: as §1
# [20] = molecular target: Man(a1-3)[Man(a1-6)]Man(b1-4)GlcNAc(b1-4)GlcNAc
# How it was run: as §1
# [21] = molecular target: Neu5Ac(a2-3)Gal(b1-3)[Fuc(a1-4)]GlcNAc(b1-3)Gal(b1-3)[Fuc(a1-4)]GlcNAc
# How it was run: as §1
# [22] = molecular target: Neu5Ac(a2-3)Gal(b1-3)[Neu5Ac(a2-6)]GalNAc
# How it was run: as §1
# [23] = molecular target: Neu5Ac(a2-3)Gal(b1-4)[Fuc(a1-3)]GlcNAc(b1-6)[Gal(b1-3)]GalNAc
# How it was run: as §1
# [24] = molecular target: Neu5Ac(a2-3)Gal(b1-4)[Fuc(a1-3)]GlcNAc(b1-6)[Neu5Ac(a2-3)Gal(b1-3)]GalNAc
# How it was run: as §1
# [25] = molecular target: Neu5Ac(a2-3)Gal6S(b1-4)GlcNAc
# How it was run: as §1
# [26] = molecular target: Neu5Ac(a2-8)Neu5Ac(a2-3)[GalNAc(b1-4)]Gal(b1-4)Glc
# How it was run: as §1
# [27] = molecular target: Neu5Ac(a2-8)Neu5Ac(a2-8)Neu5Ac(a2-3)Gal(b1-4)Glc
# How it was run: as §1
binder,measurement,setting,value
PP2A1 (Arabidopsis thaliana) (protein) MFRNQDSKYLIPVQKEAPPVTTLPMKASTVKSPHNCEAILRDADPPISLSSVNLSEQLRSGVFLKPKKQIKYWVDERNSNCFMLFAKNLSITWSDDVNYWTWFTEKESPNENVEAVGLKNVCWLDITGKFDTRNLTPGIVYEVVFKVKLEDPAYGWDTPVNLKLVLPNGKEKPQEKKVSLRELPRYKWVDVRVGEFVPEKSAAGEITFSMYEHAAGVWKKGLSLKGVAIRPKQHHHHHH,glycan array binding signal (z-score),Fuc(a1-2)Gal(b1-3)GlcNAc,-0.319
same,glycan array binding signal (z-score),[1],-0.347
same,glycan array binding signal (z-score),[2],-0.572
same,glycan array binding signal (z-score),[3],-0.018
same,glycan array binding signal (z-score),[4],-0.398
same,glycan array binding signal (z-score),Gal(a1-2)Gal,-0.291
same,glycan array binding signal (z-score),[5],-0.011
same,glycan array binding signal (z-score),[6],1.34
same,glycan array binding signal (z-score),[7],-0.498
same,glycan array binding signal (z-score),Gal(b1-4)Glc6S,0.116
same,glycan array binding signal (z-score),[8],2.93
same,glycan array binding signal (z-score),[9],0.362
same,glycan array binding signal (z-score),[10],-0.223
same,glycan array binding signal (z-score),[11],0.051
same,glycan array binding signal (z-score),Gal3S(b1-4)Glc6S,0.405
same,glycan array binding signal (z-score),Gal3S(b1-4)GlcNAc6S,0.165
same,glycan array binding signal (z-score),GalNAc(a1-3)GalNAc,-0.698
same,glycan array binding signal (z-score),GalNAc(b1-3)Gal,-0.293
same,glycan array binding signal (z-score),GalNAc(b1-3)GalNAc,-0.497
same,glycan array binding signal (z-score),[12],-0.708
same,glycan array binding signal (z-score),[13],2.52
same,glycan array binding signal (z-score),[14],0.03
same,glycan array binding signal (z-score),[15],0.174
same,glycan array binding signal (z-score),[16],3.07
same,glycan array binding signal (z-score),[17],2.69
same,glycan array binding signal (z-score),[18],2.97
same,glycan array binding signal (z-score),[19],3.55
same,glycan array binding signal (z-score),[20],2.85
same,glycan array binding signal (z-score),[21],0.594
same,glycan array binding signal (z-score),[22],0.432
same,glycan array binding signal (z-score),[23],-0.268
same,glycan array binding signal (z-score),[24],-0.091
same,glycan array binding signal (z-score),[25],0.07
same,glycan array binding signal (z-score),[26],0.265
same,glycan array binding signal (z-score),[27],0.006
